# From PubChem BioAssay (NCI)
# This is part of a sample that, as a whole, favours compounds with a hit. Of some 83,000 tested, about 20% had one in any assay.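 96-well plates, one dose, 48 hours. Percent growth reported; active if below 10.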 Active and inactive are the calls of the source.
# System: MDA-MB-468 breast
# Experiment: NCI-60 one-dose screen, 48 h (100 = growth as untreated, 0 = no growth, -100 = all killed)
# Details: 10 µM unless noted
row,Structure (SMILES),growth
1,O=C(C[C@@H](C(=O)NCc1cccc(C(F)(F)F)c1)N1C(=O)[C@@H](N2C(=O)OC[C@@H]2c2ccccc2)[C@H]1/C=C/c1ccccc1)NC1CCN(Cc2ccccc2)CC1,-1.25% (active)
2,CCOc1ccccc1NC(=O)CCl,79.4% (inactive)
3,COC(=O)c1cc(-c2ccccc2)[nH]c1N/N=C/c1c(Cl)cccc1Cl,-7.8% (active)
4,CN1CCN(Cc2ccc(NC(=O)c3cccc(C#Cc4c(N)ncc5ccc(F)cc45)c3)cc2C(F)(F)F)CC1,-61.7% (active)
5,CC(=O)OC[C@H]1OC(Sc2sc(C(=O)c3ccc(Cl)cc3)c(N)c2-c2nc3ccccc3s2)[C@H](OC(C)=O)[C@@H](OC(C)=O)[C@@H]1OC(C)=O (stereo partly specified),112% (inactive)
6,COc1ccc2nc3ccccc3c(NCc3ccc(C)cc3)c2c1,-18.6% (active)
7,O=C1N[C@H]2[C@H](CS[C@H]2CCCCC(=O)N(CCP(c2ccccc2)c2ccccc2)CCP(c2ccccc2)c2ccccc2)N1,33.8% (inactive)
8,CCCCNC1=C(OCC)C(=O)c2ccccc2C1=O,56.3% (inactive)
9,O=C(O)c1cn(C2CC2)c2cc(N3CCN(C(=O)N/N=C/c4ccccc4)CC3)c(F)cc2c1=O,83.7% (inactive)
10,CCNC(=O)C1CCCN1C(=O)C(CCCN=C(N)N)NC(=O)C(CC(C)C)NC(=O)C(CC(C)C)NC(=O)C(Cc1ccc(O)cc1)NC(=O)C(CO)NC(=O)C(Cc1c[nH]c2ccccc12)NC(=O)C(Cc1cnc[nH]1)NC(=O)C1CCC(=O)N1 (stereo unspecified),87.4% (inactive)
11,Clc1ccc2oc3c(NCCCN4CCOCC4)c4ccccc4nc3c2c1,5.24% (active)
